# USP30 block = inhibitors of human USP30 deubiquitinase. actives 5.3% (n = 47,000). Q70CQ3. inhibition, % at 25 µM. AID 1645860. purified USP30, Ub-rhodamine cleavage fluorescence
# USP10 block = human USP10 deubiquitinase inhibition; Q14694; purified USP10, Ub-rhodamine fluorescence, 60 min; inhibition, % at 20 µM; actives 1.1% (n = 47,000)
# USP17 block = human USP17-like deubiquitinase inhibition; AID 1645855; actives 6.5% (n = 47,000); purified USP17, Ub-rhodamine cleavage fluorescence, 3 h; A8MUK1; inhibition, % at 50 µM
# USP28 inh = blocks human USP28 ubiquitin-rhodamine cleavage. Q96RU2. purified USP28, Ub-rhodamine cleavage fluorescence, 30 min. inhibition, % at 25 µM. actives 3% (n = 47,000)
# USP8 inh = human USP8 deubiquitinase inhibition | purified USP8, Ub-rhodamine cleavage fluorescence, 30 min | actives 4.2% (n = 47,000) | inhibition, % at 20 µM | AID 1645853 | P40818
# Target sequence (P40818 whole entry, looked up): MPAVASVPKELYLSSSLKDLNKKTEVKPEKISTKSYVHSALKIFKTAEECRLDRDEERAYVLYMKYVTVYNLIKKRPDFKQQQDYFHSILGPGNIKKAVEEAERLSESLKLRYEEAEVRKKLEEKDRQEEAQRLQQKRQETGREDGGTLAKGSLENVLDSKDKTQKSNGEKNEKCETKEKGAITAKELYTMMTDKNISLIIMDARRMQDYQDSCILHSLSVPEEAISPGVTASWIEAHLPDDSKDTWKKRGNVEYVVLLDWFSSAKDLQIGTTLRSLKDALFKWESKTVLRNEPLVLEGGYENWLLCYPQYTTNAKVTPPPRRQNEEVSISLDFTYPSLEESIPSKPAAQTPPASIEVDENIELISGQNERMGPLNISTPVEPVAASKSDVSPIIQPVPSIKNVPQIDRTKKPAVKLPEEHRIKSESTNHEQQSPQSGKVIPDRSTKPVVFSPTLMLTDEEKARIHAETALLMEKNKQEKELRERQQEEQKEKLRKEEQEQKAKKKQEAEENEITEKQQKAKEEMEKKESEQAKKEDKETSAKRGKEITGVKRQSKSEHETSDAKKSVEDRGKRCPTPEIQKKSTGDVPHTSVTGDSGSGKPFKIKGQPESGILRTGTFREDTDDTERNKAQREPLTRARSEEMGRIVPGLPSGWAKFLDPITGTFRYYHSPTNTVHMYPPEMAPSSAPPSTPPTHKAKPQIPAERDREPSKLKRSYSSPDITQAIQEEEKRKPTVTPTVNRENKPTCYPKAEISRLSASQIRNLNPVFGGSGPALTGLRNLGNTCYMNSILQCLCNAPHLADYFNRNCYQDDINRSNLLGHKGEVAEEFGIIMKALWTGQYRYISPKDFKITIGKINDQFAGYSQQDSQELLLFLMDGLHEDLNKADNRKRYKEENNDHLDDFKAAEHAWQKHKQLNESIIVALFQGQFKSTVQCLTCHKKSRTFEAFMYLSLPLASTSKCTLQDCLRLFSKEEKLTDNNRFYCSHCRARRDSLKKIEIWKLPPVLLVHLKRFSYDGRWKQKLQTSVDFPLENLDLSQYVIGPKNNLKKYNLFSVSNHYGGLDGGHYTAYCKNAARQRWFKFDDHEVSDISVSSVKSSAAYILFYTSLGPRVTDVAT
# * marks the source's active call; other numbers are inactive results; i = inactive; . = no result given. The list is not random: actives were taken first. Their share in the collection is about 13%. Cut-off read from the data, not from the text of the source: active = inhibition above about 30%; inactive = the rest.
SMILES,USP30 block,USP10 block,USP17 block,USP28 inh,USP8 inh
COc1c2c(cc3cc(O)c4c(=O)cc(C)oc4c13)CCC2=O,-6,-3,60*,27,0
CCN(c1ccccc1)S(=O)(=O)c1ccc2[nH]cc(C(=O)NCc3cccnc3)c(=O)c2c1,-1,22,16,5,38*
Cc1ccccc1OCCCn1c(C2CC(=O)N(Cc3ccccc3)C2)nc2ccccc21 (stereo not drawn),49*,18,19,15,9
CC(=O)N1CCC(Cc2cc(N3CC4(CCCCC4)OC3=O)ncn2)CC1,1,-3,-28,5,-264
COc1ccccc1CNc1nnc(-c2nc(C3CC3)no2)c2ccccc12,34*,7,7,23,14
CC1CCCCN1CCCNC(=O)c1ccc(N2CCc3ccccc32)s1 (stereo not drawn),24,-3,28,56*,11
CC(Oc1ccc(F)cc1)C(=O)Nc1cccc2cccnc12 (stereo not drawn),23,9,16,19,20
O=C(Nc1nc(C(=O)N2CCN(c3ccccn3)CC2)co1)C1CC1,-7,0,-12,-13,-32
O=C(CCCc1ccccc1)N1CCN(c2ccc(-c3ccc4c(c3)OCO4)nn2)CC1,30*,6,24,19,16
Cc1c(CCC(=O)N2CC[C@@]3(O)CCCC[C@H]3C2)c(=O)oc2cc(OCc3ccc(F)cc3F)ccc12,35*,2,.,15,22
c1cncc(CN2CCC[C@H]2c2nc(-c3ccc(-n4ccnc4)nc3)no2)c1,1,-5,41*,0,24
O=S(=O)(c1ccccc1)n1nc(NCc2cccc(Cl)c2)nc1NCc1cccc(Cl)c1,11,13,0,2,-20
CCOC(=O)c1cc2c(ccn2C)n1Cc1ccccc1C#N,-322,-7,-23,-63,26
CC1CCC(NC(=O)C2(C)Cc3ccccc3C(=O)N2C2CCCCC2)CC1 (stereo not drawn),30*,1,14,9,8
CC(=O)c1cccc(-c2cnc3sc(NCC4CCOCC4)nn23)c1,24,6,5,7,-3
COc1ccc(NC(=O)Cn2c(=O)n(CCC(=O)N3CCc4ccccc4C3)c(=O)c3ccccc32)cc1Cl,19,17,.,10,55*
CCN(C(=O)Cn1c(CN2CCCCCC2)nc2ccccc21)c1ccccc1,3,-1,-3,3,1
CC(C)C(=O)Nc1nc2ccc(CCC(=O)Nc3ccc(F)cc3F)cc2s1,33*,6,12,4,-2
COC(=O)c1cc2c(ccn2C)n1Cc1ccccc1,i,-5,-87,-170,17
COc1cccc(C(=O)N(C)C2CCCN(C(=O)c3sc(C)nc3C)CC2)c1 (stereo not drawn),9,2,8,10,-1
COc1ccccc1NC(=O)CNC(=O)c1nn(-c2ccc(OC)c(OC)c2)c(=O)c2ccccc12,7,0,68*,-3,0
O=C1N[C@@H](Cc2ccccc2)C(=O)N2[C@H]3Nc4ccccc4[C@@]3([C@]34C[C@H]5C(=O)N[C@@H](Cc6ccccc6)C(=O)N5[C@H]3Nc3ccccc34)C[C@@H]12,49*,16,53*,22,12
Cc1cccc(NC(=O)CC2C(=O)Nc3nc(-c4ccccc4)nn32)c1 (stereo not drawn),31*,9,16,14,19
Cc1cc(C(=O)COC(=O)c2ccc(N3CCCC3=O)cc2)c(C)n1CC1COc2ccccc2O1 (stereo not drawn),-76,-13,-29,-11,-8
O=C(CSc1ncnc2c1oc1ccccc12)Nc1cc(Cl)ccc1Cl,-5,0,-2,-4,5
SMILES,USP30 block,USP10 block,USP17 block,USP28 inh,USP8 inh
Cc1ccc(C(=O)c2cn(CC(=O)Nc3ccc4c(c3)OCO4)c3ccccc3c2=O)cc1,79*,57*,85*,13,90*
Cc1cc(O)c2c3c(c(O)cc2c1)C(=O)c1c(O)cccc1C3=O,-17,7,63*,73*,-14
COc1cnc(CSc2ccccc2)cc1OCC(=O)Nc1ccccc1,-7,3,-1,-4,-11
Cc1ncc2c(n1)CCN(S(=O)(=O)c1ccc(Cl)cc1)C2,-61,-6,-23,-19,0
COc1cccc(OCC(O)CNc2ccc(Cl)cc2)c1 (stereo not drawn),-15,3,5,-8,37*
O=C(COc1ccccc1)N1CCCCC1c1nncn1CC1CC1 (stereo not drawn),25,2,6,1,-233
CNc1nc2c(c(=O)n1Cc1ccccc1)CN(C(=O)c1ccc(CN)cc1)CC2,25,-1,59*,2,0
COc1cccc(CNC(=O)c2nc(CS(=O)(=O)c3ccccc3)no2)c1,-17,0,-5,-2,-13
O=C(Nc1ccc(-n2cccc2)c(Cl)c1)c1cccc([N+](=O)[O-])c1,-65,9,27,-31,-2
COC(=S)NC(=O)/C=C/c1ccccc1,32*,8,22,17,24
CN(Cc1cccc(C#N)c1)C(=O)c1nc2n(n1)-c1ccccc1S(=O)(=O)N2,10,6,-1,-5,0
CNc1nc2c(c(=O)n1Cc1ccccc1)CN(C(=O)Nc1ccccc1)CC2,3,-4,0,10,2
Cc1nc(N2CCCCC2)ncc1C(=O)Nc1cc(F)ccc1F,-19,-4,2,0,0
Cc1cc(NC(=O)COc2ccc3oc4c(c3c2)CCCC4)n(-c2ccccc2)n1,.,39*,73*,.,19
Cc1cccc2c(=O)c3c([nH]c12)CCN(CC(=O)NCc1ccccc1)C3,-154,-3,-167,-28,-17
N#Cc1c(-c2ccccc2)cc(-c2ccccc2)nc1NCc1ccccc1,4,4,6,4,16
COc1ccc2cc3c(nc2c1)OC(=O)N(Cc1ccccc1F)C3,12,3,2,-2,37*
COc1ccc(OC)c(CCNC(=O)CCC2=NS(=O)(=O)c3ccc(C(F)(F)F)cc3N2)c1,33*,16,77*,18,58*
CC(Oc1ccccc1Cl)C(=O)Nc1ccc2nsnc2c1 (stereo not drawn),25,3,13,17,36*
CCC(=O)Nc1ccc(Nc2cc(N3CCCCC3)nc(C)n2)cc1,-10,1,-12,0,-85
Cc1ccc(OCc2nc3ccccc3n2CC(=O)Nc2ccc(C(F)(F)F)cc2)cc1,38*,10,18,-2,18
COc1ccc(-c2ccnc(-c3ccc(OCc4cccc(F)c4)cc3)n2)cc1,41*,0,56*,12,19
Cc1cc(Cl)ccc1OCC(=O)N1CCCc2ccccc21,-95,-8,-26,12,0
O=C(CC1C(=O)Nc2nc3ccccc3n21)Nc1ccccc1 (stereo not drawn),15,26,7,9,18

# Source: PubChem (Buhrlage Lab, Dana-Farber Cancer Institute and Novartis Institutes for BioMedical Research (Cambridge, Mass))
